# Bioassay records (PubChem BioAssay)
# Most compounds without a hit are left out; they make up all but 4.6% or so of the library.
# PfHsp90 yeast 2: growth inhibition of yeast expressing Plasmodium Hsp90; S. cerevisiae expressing PfHsp90, BacTiter-Glo ATP, 48 h; yeast lacking PDR1 and PDR3 efflux regulators; inhibition, % at 9.4 µM; 0.32% of 310,000 active; AID 504621;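 active = every replicate shows inhibition above about 80%, whatever the replicate mean, limit read from the data; inconclusive = mean inhibition reaches the set limit but some replicate falls short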;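 also: 0% = DMSO neutral controls and 100% = 20 µM radicicol positive controls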
# tim10-1 inh: tim10-1 yeast growth inhibition. S. cerevisiae tim10-1 ts strain growth, BacTiter-Glo, 24 h. inhibition, % at 20 µM. 2.2% of 330,000 active;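 active = inhibition of at least 40%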;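 also: mutant grown at 25 °C; 0% = DMSO wells with yeast and 100% = wells holding no yeast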
# TIM10 inh: TIM10 yeast growth inhibition. S. cerevisiae TIM10 strain growth, BacTiter-Glo luminescence, 24 h. inhibition, % at 10 µM. 1.4% of 330,000 active. AID 463195;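 active = inhibition of 40% or more at the single tested concentration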;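 also: wild-type TIM10 isogenic control strain grown at permissive 25 °C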
# SKKanGAS inh: inhibitors of SKKanGAS S. pyogenes growth in kanamycin (SK-promoter or general growth effect); BacTiter-Glo, 6 h; inhibition, % at 7.5 µM; 1.3% of 300,000 active; AID 1662;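 active = mean replicate score, as percent of positive control median, at least 50; inconclusive = mean below 50 but one replicate at or above 50; inactive = mean and every replicate below 50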;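 also: strain carries kanamycin resistance gene driven by streptokinase promoter and grows in 40 µg/ml kanamycin; loss of luminescence reflects streptokinase promoter inhibition or plain growth inhibition; 0% = median of DMSO wells and 100% = positive control at its reference dose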
# tim23-1 inh: tim23-1 yeast growth inhibition; AID 463212; 1.3% of 330,000 active; inhibition, % at 20 µM; S. cerevisiae tim23-1 growth, BacTiter-Glo luminescence, 24 h;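 active = growth inhibition of the mutant yeast at or above 50%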;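 also: temperature-sensitive mutant grown at 25 °C; plate controls were DMSO-treated mutant yeast for no effect and medium wells lacking yeast for full effect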
# V-ATPase pHluor: alters yeast V-ATPase proton transport | S. cerevisiae, pHLuorin cytosolic pH fluorescence | 0.37% of 350,000 active | response, % at 10 µM; in the data active = response mostly above about 7.3%, no sharp cut-off; inactive = mostly below about 5.4%; also: actives read high
# TIM10 conf: TIM10 yeast growth inhibition, confirmed; S. cerevisiae tim10 strain growth, BacTiter-Glo luminescence, 24 h; 63% of 4,600 active; AID 463215; shares compounds with TIM10 inh; inhibition, % at 10 µM;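 active = inhibition of yeast growth at or above a set limit in either of two replicates at 10 µM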;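 also: this counterscreen used the strain with wild-type TIM10; 0% = yeast with DMSO and 100% = medium wells lacking yeast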
# tim23-1 confirm: tim23-1 yeast growth inhibition, confirmed. shares compounds with tim23-1 inh. S. cerevisiae tim23-1 growth, BacTiter-Glo luminescence, 24 h. inhibition, % at 20 µM. 83% of 4,400 active. AID 463218;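 active = inhibition above about 39% in either of two replicate wells at 20 µM, limit read from the data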;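 also: temperature-sensitive tim23-1 mutant grown at 25 °C; 0% = DMSO wells with yeast and 100% = medium wells without yeast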
# * = called active by the depositor; ? = inconclusive; . = not tested or not shown.
SMILES,PfHsp90 yeast 2,tim10-1 inh,TIM10 inh,SKKanGAS inh,tim23-1 inh,V-ATPase pHluor,TIM10 conf,tim23-1 confirm
O=C(Nc1nccs1)c1cc2c(s1)CCCCC2,47,37,46*,77*,58*,-2,59*,65*
C#CCOCCOCCOCCNc1nc(N2CCN(C(=O)C([C@@H](C)CC)n3cc(C(N)CO)nn3)CC2)nc(N2CCN(C(=O)[C@H](CCC(=O)O)n3cc(C(N)[C@H](C)CC)nn3)CC2)n1 (stereo partly drawn),.,2,10,-2,-1,.,.,.
O=C1c2sc3nc4ccccc4n3c2C(=O)N1c1ccccc1Cl,13,-101,60*,13,56*,10*,59*,-19
COc1ccc(C(=O)/C=C/C(=O)N(CC(=O)NC2CCCCC2)Cc2cccs2)c(O)c1,94*,18,49*,-12,62*,-1,47*,36*
O=S1(=O)Nc2c(ccc3cccnc23)-c2ccccc21,151*,29,48*,112*,70*,5,57*,47*
Cc1ccc(/C=C/C(=O)c2ccc([N+](=O)[O-])o2)cc1,.,27,68*,67*,57*,.,78*,-25
Clc1ccc2ccc3cccnc3c2n1,43,-28,12,-4,15,-1,.,.
O=C(COc1ccc(Cl)cc1)NCc1nnc(SCC(=O)Nc2ccccc2F)o1,-5,16,9,-37,10,.,.,.
CC(=O)Nc1sc2c(c1-c1nc3ccccc3s1)CCN(C(C)C)C2,-5,35,66*,.,54*,0,63*,60*
CCc1sc(C(=O)Nc2ccc3c(c2)OCCO3)cc1Br,5,39,54*,1,79*,5,47*,85*
O=C(Nc1ccc2nc3n(c(=O)c2c1)CCCCC3)c1cc([N+](=O)[O-])ccc1F,3,38,48*,19,68*,5,46*,55*
Cc1cccc(N2CCN(S(=O)(=O)c3ccc4c(c3)NC(=O)CS4)CC2)c1C,-50,39,40*,16,63*,1,36*,28
Cc1ccc(O)c(C(=O)c2coc(=N)c(C(=O)NC(C)C)c2)c1,-10,14,-4,2,3,2,.,.
O=C(CN1C(=O)NC2(CCCc3ccccc32)C1=O)N1CCCCC1 (stereo not drawn),25,-18,-8,-1,2,2,.,.
CC[C@]1(c2ccccc2OC)ON(c2ccccc2C(F)(F)F)C1=O,.,25,40*,.,57*,.,69*,62*
NNc1nc2c(Cl)c(Cl)ccc2s1,6,22,41*,4,68*,6,28*,52*
O=C(Nc1cccc(Cl)c1)N1CCc2ccccc2C1,-4,38,64*,0,65*,-4,62*,84*
COc1cccc(/C=N/Nc2ncnc3scc(-c4ccccc4)c23)c1O,100*,11,54*,82*,59*,-3,67*,60*
CC(C)(C)NC(=O)C12CC3CC(CC(Cl)(C3)C1)C2,6,14,12,3,15,0,.,.
c1ccc(NCc2nc3ccccc3n2CCOc2ccccc2)cc1,5,35,43*,11,52*,-1,50*,52*
O=C(NCCOc1ccccc1)C1Nc2ccc(C(F)(F)F)cc2C2c3ccccc3CC12 (stereo not drawn),2,23,6,19,36,2,.,.
CCN(CCn1cccn1)C(=O)c1cc(COc2cc(C)ccc2C)on1,-6,17,3,11,21,-3,.,.
O=c1[nH]c(-c2ccccn2)nc2ccccc12,-2,-2,-13,4,2,14,.,.
O=C(O)COc1ccc(/C=N/NC(=O)c2cn(-c3ccccc3)nc2-c2ccccc2)cc1,7,3,5,-2,20,2,.,.
CCN(CC)C(=O)c1cc([N+](=O)[O-])cc2c1-c1ccc([N+](=O)[O-])cc1C2=C(C#N)C#N,-3,37,40*,8,51*,1,22,74*
SMILES,PfHsp90 yeast 2,tim10-1 inh,TIM10 inh,SKKanGAS inh,tim23-1 inh,V-ATPase pHluor,TIM10 conf,tim23-1 confirm
Cc1ccc(S(=O)(=O)Nc2cccc3cccnc23)c([N+](=O)[O-])c1,.,23,46*,?,52*,1,35*,53*
CCNc1nc(N)nc(-c2cc(Cl)ccc2O)n1,52,34,50*,-8,56*,6,-9,37
COC(=O)CSc1nnc([C@H](Cc2ccccc2)NC(=O)OC(C)(C)C)o1,-5,16,-5,2,19,4,.,.
Cc1cccc(CSc2nnc(-c3ccccn3)n2N)c1,17,5,16,3,22,-3,.,.
COc1ccccc1[C@]1(C)ON(c2ccccc2C(F)(F)F)C1=O,-23,-51,63*,.,69*,-2,58*,-55
COc1cc2cc(CN(CCc3cccc(C)c3)C(=S)NCCCN3CCOCC3)c(=O)[nH]c2cc1OC,10,10,22,14,6,2,.,.
Cn1c2ccsc2c2ncn(Cc3ccccc3F)c(=O)c21,-21,-1,11,.,-13,0,.,.
O=C(Nc1ccc2oc(-c3ccccc3)nc2c1)c1ccco1,36,39,64*,-15,51*,-3,-3,79*
O=C(NNc1ncnc2ccccc12)c1cccc(Cl)c1,17,-4,11,0,3,-3,.,.
Cc1cccc(OCCCn2ccnc2)c1,1,15,0,0,3,-1,.,.
Oc1ccc(Nc2nc(-c3ccccc3O)nc3ccccc23)cc1,-5,26,47*,20,75*,3,62*,-20
O=C(Nc1nc(-c2ccccc2)cs1)c1cccs1,6,34,44*,3,53*,-3,5,55*
Oc1c(Cl)cc(Cl)cc1C=Nc1ccc(N2CCOCC2)cc1,-21,16,66*,4,74*,-13,18,38*
Cc1ccc(NN2C(=O)C=C(c3ccc(Cl)cc3)C2=O)cc1,120*,31,73*,22,68*,8,59*,20
COc1cc(C(=O)ON=C2C3CC4CC(C3)CC2C4)cc(OC)c1OC,-24,19,82*,-3,50*,0,84*,60*
CCOC(=O)c1sc(NC(=O)c2ccccc2)cc1C,31,6,50*,-2,64*,0,32*,72*
Cc1cc(CCNC=O)c(C)c2c1oc1ccccc12,-19,.,.,.,.,-3,.,.
Cc1ccc(C)c(Cn2c(C(=O)OC(C)C)cc3c2ccn3C)c1,48,16,11,-1,12,2,.,.
Cc1ccc(-c2nnc(N3CCN(c4ccccn4)CC3)c3ccccc23)cc1,-9,38,48*,27,65*,-1,-22,72*
